This is a sample that favours compounds with a hit; in the whole collection about 1.1% have one here.
SRC3 inh – human NCOA3 inhibition; Q9Y6Q9; HEK293 GAL4-SRC3 luciferase reporter, luminescence; inhibition, % at 3.6 µM; 360,000 tested, 0.17% active; AID 588352;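 active means inhibition above a per-campaign cutoff, the mean of all compounds plus 3 SD, cut at about 60% in these data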;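 further: 0% = DMSO-treated cells and 100% = gossypol-treated cells at 36 µM; higher means less SRC3-driven luciferase light from the GAL4 reporter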
GalR3 antag – antagonists of human GalR3 | O60755 | HEK293 GalR3-CNG cAMP membrane potential fluorescence; galR3 body fused to GalR1 C-terminus | inhibition, % at 3 µM | 360,000 tested, 0.44% active | AID 651719;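 active means inhibition above the screen-wide average plus 3 SD, cut at about 13% in these data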;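 further: forskolin and galanin both at EC90 stimulate the cells; cAMP rise reported by CNG channel membrane potential dye signal; 0% = forskolin plus galanin with DMSO and 100% = forskolin alone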
NR2F2 inh – inhibitors of human COUP-TFII (NR2F2). HEK293T NGFI-A luciferase reporter, luminescence. inhibition, % at 8.6 µM. 370,000 tested, 0.7% active. AID 686940;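 active means inhibition above a per-plate cutoff, mean inhibition of test wells between control levels plus 3 SD, cut at about 38% in these data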;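 further: cells cotransfected with COUP-TFII expression vector driving the NGFI-A reporter; 0% = median of COUP-TF2 test wells and 100% = reporter-only cells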
NCOA2 inhibitor – inhibits human steroid receptor coactivator 2. Q15596. HEK293 GAL4-SRC2 luciferase reporter, luminescence. inhibition, % at 9 µM. 370,000 tested, 0.17% active;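 active means inhibition above the mean inhibition of all tested compounds plus 3 SD, set per campaign, cut at about 52% in these data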;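 further: 0% = DMSO treated cells and 100% = cells given Gossypol at 36 µM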
SRC1 inh – inhibitors of human steroid receptor coactivator 1 (SRC1) | HEK293 GAL4-SRC1 luciferase reporter, luminescence | AID 588354 | Q15788 | 360,000 tested, 0.12% active | inhibition, % at 3.6 µM;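 active means inhibition above the campaign mean plus 3 SD, with each screening campaign given its own cutoff, cut at about 60% in these data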;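 further: 0% = DMSO treated cells and 100% = gossypol at 36 µM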
LRH-1 inv ag – NR5A2 inverse agonism in reporter assay. O00482. HEK293T StAR-luciferase reporter, LRH-1 transfected, 24 h. inhibition, % at 3.6 µM. 360,000 tested, 0.13% active;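 active means inhibition above the mean inhibition of all tested compounds plus 3 SD, cut at about 73% in these data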;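 further: 0% = DMSO wells and 100% = reporter-only cells lacking LRH-1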
Target sequence (O00482 whole entry, looked up): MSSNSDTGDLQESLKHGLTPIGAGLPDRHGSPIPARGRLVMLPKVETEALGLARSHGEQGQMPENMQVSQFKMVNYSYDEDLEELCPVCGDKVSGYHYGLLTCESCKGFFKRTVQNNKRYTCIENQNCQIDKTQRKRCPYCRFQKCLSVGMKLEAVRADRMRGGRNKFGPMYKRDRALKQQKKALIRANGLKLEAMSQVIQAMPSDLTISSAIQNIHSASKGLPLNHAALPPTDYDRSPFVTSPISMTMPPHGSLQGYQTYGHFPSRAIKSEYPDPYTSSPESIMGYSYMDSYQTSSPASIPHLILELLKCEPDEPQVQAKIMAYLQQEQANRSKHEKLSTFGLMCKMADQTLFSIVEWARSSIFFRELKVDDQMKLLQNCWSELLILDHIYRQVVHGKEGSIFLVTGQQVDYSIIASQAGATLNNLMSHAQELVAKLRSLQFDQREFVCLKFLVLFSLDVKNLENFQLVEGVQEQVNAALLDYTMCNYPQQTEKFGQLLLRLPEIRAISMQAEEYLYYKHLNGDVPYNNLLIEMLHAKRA
Gal4-VP16 ctr – VP16 inhibition counter-screen for COUP-TFII | shares compounds with NR2F2 inh | HEK293 Gal4-VP16 luciferase reporter, luminescence | inhibition, % at 8.5 µM | 2,500 tested, 25% active | AID 687007; in the data active means inhibition above about 13%
NR2F2 inh conf – confirmation of human COUP-TFII (NR2F2) inhibitors; shares compounds with NR2F2 inh; HEK293 NGFI-A luciferase reporter, luminescence; inhibition, % at 8.5 µM; 2,500 tested, 45% active; AID 687008;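 active means mean inhibition over three repeats above a set limit taken from the earlier primary screen, cut at about 38% in these data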;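 further: 100% = cells given the luciferase reporter alone without the COUP-TF2 vector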
* marks the source's active call; other numbers are inactive results; i = inactive; nt = no result given.

SMILES	SRC3 inh	GalR3 antag	NR2F2 inh	NCOA2 inhibitor	SRC1 inh	LRH-1 inv ag	Gal4-VP16 ctr	NR2F2 inh conf
Cn1cc(/C=C/c2cc[n+](C)cc2)c2cc(Cl)ccc21	59	-5	59*	4	28	56	4	26
O=C(CCCl)NC1CCCCN(Cc2ccc(OC(F)(F)F)cc2)C1=O (stereo not drawn)	nt	nt	2	-6	nt	nt	nt	nt
Cc1nc2sccn2c1-c1csc(NCc2ccccc2)n1	17	-8	38*	22	17	18	-16	21
COCCn1c(C)cc(C(=O)CSc2ccc(NC(C)=O)cc2)c1C	-13	-2	-13	-19	-9	-1	nt	nt
O=C(CCc1ccccc1)N[C@H]1[C@H](OCc2ccccc2)CCC[C@@]12C(=O)N(Cc1ccccc1)c1ccc(-c3ccsc3)cc12	nt	nt	6	-9	nt	nt	nt	nt
C=CCN1[C@H](CC(C)C)COc2cc(N3CCCC3)ccc2S1(=O)=O	nt	nt	1	21	nt	nt	nt	nt
CSc1ccc(-c2nc(CSCC(=O)NC3CC3)c(C)o2)cc1	0	-7	-17	20	2	4	nt	nt
Nc1ccc(-c2cc3ccccc3c(=O)o2)cc1	26	-3	73*	74*	19	-20	42*	34
Cc1cccc(OCCCC(=O)Nc2ccc(Cl)c(S(=O)(=O)N3CCOCC3)c2)c1	28	-2	39*	-21	-12	18	11	39*
CN(C)c1ccc(/C=C/c2cccc[n+]2[O-])cc1	-89	-1	-12	-63	-77	-110	nt	nt
Brc1ccc2ncnc(NCc3ccccc3)c2c1	64*	-6	58*	55*	67*	41	18*	49*
Cc1cc(C(=O)Nc2ccc(Cl)cc2)c(C)n1-c1ccccc1	86*	-3	86*	76*	85*	83*	81*	99*
Cc1ccc(Cl)cc1N1CCN(C(=O)COc2ccc(S(=O)(=O)NC(C)C)cc2)CC1	1	nt	38*	-4	18	-12	1	39*
Cc1ccc(-n2nc3c(=O)n(C(C)C(=O)NCc4ccco4)nc(C)c3c2C)cc1 (stereo not drawn)	0	3	1	-2	-72	-13	nt	nt
C=CCN1C(=O)[C@@H](CC(=O)NCCCN2CCCC2=O)[C@]2(C(=O)OC)CCCCC=C12	nt	nt	-20	-16	nt	nt	nt	nt
CCc1cc(-c2cnnn2Cc2ccc3ccccc3c2)ccc1-c1cn(CC(C)C)nn1	-32	-6	-18	20	-7	-6	nt	nt
Nc1cc(=O)[nH]c(SCc2ccc(Cl)cc2Cl)n1	13	3	48*	-13	17	29	16*	34
C=CCN(C(=O)CSc1nc2[nH]ncc2c(=O)n1-c1ccccc1OC)c1ccccc1	2	-3	42*	17	-10	-9	-6	-3
O=C(Cc1coc2cc3c(cc12)CCC3)OCC(=O)N1CCCC1=O	26	2	44*	54*	11	12	28*	13
O=C1c2cccc(OCC(=O)N3CCCc4ccccc43)c2CCN1Cc1cccnc1	23	2	40*	9	15	7	7	20
Clc1ccc(-c2cccs2)nn1	19	-3	5	1	-6	-1	nt	nt
Cc1nc2ccccc2c2c1CC(C(C)(Cl)Br)O2 (stereo not drawn)	23	8	54*	35	17	24	6	56*
Cc1ccc(NC(=O)O/N=C/c2c(C)nn(C(C)(C)C)c2C)cc1Cl	92*	-3	100*	95*	91*	88*	93*	110*
Cc1sc2ncnc(NCC(C)(C)N3CCOCC3)c2c1C	10	12	43*	18	3	29	4	44*
Cc1cc(C)n2c(Nc3ccc4c(c3)OCCO4)c(-c3ccc(C)o3)nc2n1	-81	3	-63	-44	-60	-61	nt	nt
SMILES	SRC3 inh	GalR3 antag	NR2F2 inh	NCOA2 inhibitor	SRC1 inh	LRH-1 inv ag	Gal4-VP16 ctr	NR2F2 inh conf
C[C@H]1O[C@@H](O[C@H]2[C@@H](O)C[C@H](O[C@H]3[C@@H](O)C[C@H](O[C@H]4CC[C@@]5(C)[C@H](CC[C@@H]6[C@@H]5C[C@@H](O)[C@]5(C)[C@@H](C7=CC(=O)OC7)CC[C@]65O)C4)O[C@@H]3C)O[C@@H]2C)C[C@H](O)[C@@H]1O	91*	23*	80*	61*	87*	102*	48*	77*
CC(=O)C1(C(=O)NCc2ccccc2)CC(c2ccccc2C(F)(F)F)=NO1 (stereo not drawn)	nt	nt	-17	1	nt	nt	nt	nt
COc1ccc(NC(=O)c2cc([N+](=O)[O-])ccc2O)cc1	53	-11	69*	76*	51	20	39*	61*
CC1(C)C(c2ccco2)=[N+]([O-])C2(CCCCC2=O)N1O (stereo not drawn)	6	-5	10	14	15	-1	nt	nt
CCOC(=O)C1(Cc2cccc(OC)c2)CCN(CC(O)CO)CC1 (stereo not drawn)	22	-6	0	22	-5	4	nt	nt
COc1ccc(-c2c[n+](CC(=O)OC3CC(C)CCC3C(C)C)c3n2CCC3)cc1 (stereo not drawn)	57	0	64*	5	10	45	6	19
CCOC(=O)C1(Cc2ccc(Cl)cc2)CCN(C(C)Cc2ccc(O)c(OC)c2)CC1 (stereo not drawn)	11	-12	53*	34	-11	17	2	16
Cc1ccc2nc(NC(=O)CSCC(=O)OCC(=O)c3ccccc3)sc2c1	55	-6	77*	73*	30	53	79*	59*
Cc1nn(C)cc1C(C)NC(=O)c1cc(COc2cccc3cnccc23)on1 (stereo not drawn)	51	-4	38*	37	23	34	1	12
CC(=O)N[C@@H](C)c1nc2ccccc2n1CCCN1CCN(c2nc(-c3ccc(C)cc3)cs2)CC1	-8	-9	62*	20	-2	16	-11	48*
COc1cc(/C=C2\COC/C(=C\c3ccc(O)c(OC)c3)C2=O)ccc1O	18	-1	63*	-56	-13	-16	13	19
COc1ccc(CN2CCC(CNC(=O)Nc3ccc(Cl)cc3)CC2)cc1	nt	nt	-6	10	nt	nt	nt	nt
COC(=O)C1CCN(C(=O)CN2CCC(C(=O)c3ccc(C)cc3)CC2)CC1	nt	nt	-3	-9	nt	nt	nt	nt
CCn1c(SCc2c(F)cccc2F)nc2sc3c(c2c1=O)CCCC3	nt	nt	-1	-8	nt	nt	nt	nt
O=C(CCCN1C(=O)S/C(=C\c2ccccc2)C1=O)NNC(=O)c1ccccc1O	71*	-2	61*	78*	60	42	82*	87*
COC(=O)[C@]12C[C@H](CC(=O)N3CCCCC3)C(=O)N(Cc3cccc4ccccc34)C1=C[C@H](C(C)(C)C)O[C@@H]2C	nt	nt	12	14	nt	nt	nt	nt
Nc1c(C(=O)Nc2ccc3c(c2)OCCO3)nnn1Cc1ccc(Cl)cc1	-81	-1	-26	-47	-92	-162	nt	nt
COc1ccc(C[C@@H]2OC3(C=CC(=O)C=C3)O[C@H]2Cc2ccc(OC)cc2)cc1	-372	nt	nt	nt	i	56	nt	nt
CC1CCCN(c2ncnc3c2cnn3-c2ccccc2)C1 (stereo not drawn)	15	1	24	2	23	3	nt	nt
O=C(OC12CCCN(C1)/C(=C/c1cccc(Cl)c1)C2)c1ccno1 (stereo not drawn)	nt	nt	9	2	nt	nt	nt	nt
Cc1cc(Cl)ccc1OCCCC(=O)NO	25	4	52*	36	10	-33	-6	47*
